Test results from PubChem BioAssay.
For some assays here: Results with a measured potency or affinity are listed apart. The source made the active and inactive calls. Unless noted, no rule for the calls is given here.

Experiments:
[1] = antimalarial activity against Dd2 strain (AID 2302;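 active = growth inhibition above 50% at the single 2 µM test dose, taken to imply half-maximal potency below 2 µM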;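 also: 0% = DMSO untreated growth and 100% = chloroquine plus artemisinin killed control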); details: P. falciparum Dd2 in RBCs, LDH growth readout, 72 h; at 2 µM; stronger effect = higher value
[2] = HepG2 cytotoxicity, primary screen, cytotoxicity control for P. falciparum antimalarial project, cell-based, ATP luminescence (AID 2303;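 active = inhibition above 50%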;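 also: 0% = DMSO wells and 100% = digitonin-killed cells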); details: HepG2 viability, 24-48 h, at 10 µM, stronger effect = higher value
[3] = biological target: L-lactate dehydrogenase (Plasmodium falciparum (isolate CDC / Honduras)) (UniProt Q27743); assay: PfLDH activity inhibition – cell lysate, 3D7 strain, counter-screen for P. falciparum growth inhibition project (AID 2304);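 also: 0% = vehicle and 100% = reference inhibitor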; details: P. falciparum 3D7 crude extract, LDH APAD/NBT absorbance; at 2 µM; stronger effect = higher value
L-lactate dehydrogenase (Plasmodium falciparum (isolate CDC / Honduras)), sequence (Q27743 whole entry, looked up): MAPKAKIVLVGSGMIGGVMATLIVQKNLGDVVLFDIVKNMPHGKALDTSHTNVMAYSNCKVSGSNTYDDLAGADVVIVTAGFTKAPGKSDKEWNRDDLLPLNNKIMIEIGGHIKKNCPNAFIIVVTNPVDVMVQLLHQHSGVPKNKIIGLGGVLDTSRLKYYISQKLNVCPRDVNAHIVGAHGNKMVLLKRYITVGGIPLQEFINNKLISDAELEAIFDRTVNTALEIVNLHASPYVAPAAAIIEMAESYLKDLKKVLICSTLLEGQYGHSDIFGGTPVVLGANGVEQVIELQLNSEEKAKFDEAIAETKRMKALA

[4] = inhibition of 3D7 malaria parasite growth – strain 3D7 (AID 2306);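 also: 0% = DMSO wells and 100% = chloroquine plus artemisinin control wells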; details: P. falciparum 3D7 erythrocytic growth, LDH absorbance, 72 h; at 2 µM; stronger effect = higher value
[5] = biological target: Calcium-dependent protein kinase 1 (Plasmodium falciparum (isolate 3D7)) (UniProt P62344); assay: PfCDPK1 kinase inhibitors, biochemical, TCAMS library (AID 1159585; cut-off not given, nearly all actives have IC50 up to about 0.98 µM;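 also: inhibitors leave more ATP so luminescence rises with inhibition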); details: recombinant PfCDPK1, Kinase-Glo ATP depletion luminescence
Calcium-dependent protein kinase 1 (Plasmodium falciparum (isolate 3D7)), sequence (P62344 whole entry, looked up): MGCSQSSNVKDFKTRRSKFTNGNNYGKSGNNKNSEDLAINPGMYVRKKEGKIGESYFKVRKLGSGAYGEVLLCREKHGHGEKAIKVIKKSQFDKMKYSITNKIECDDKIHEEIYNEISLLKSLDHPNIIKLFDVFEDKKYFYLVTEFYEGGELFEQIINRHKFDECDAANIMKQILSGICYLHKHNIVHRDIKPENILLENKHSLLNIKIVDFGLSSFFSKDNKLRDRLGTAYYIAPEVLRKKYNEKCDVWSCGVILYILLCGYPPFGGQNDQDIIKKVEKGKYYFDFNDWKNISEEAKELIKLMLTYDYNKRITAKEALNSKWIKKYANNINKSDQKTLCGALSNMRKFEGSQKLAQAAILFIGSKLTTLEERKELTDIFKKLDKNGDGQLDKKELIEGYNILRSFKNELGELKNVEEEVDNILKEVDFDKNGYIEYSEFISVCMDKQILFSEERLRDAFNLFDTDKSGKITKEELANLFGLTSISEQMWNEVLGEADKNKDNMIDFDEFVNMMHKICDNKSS

[6] = biological target: Plasmodium falciparum protein kinase 6 (PK6, PF3D7_1337100) (UniProt Q8IDW1); assay: PfPK6 kinase inhibitors, biochemical, TCAMS library (AID 1159586); details: recombinant PfPK6, Kinase-Glo ATP depletion luminescence
Plasmodium falciparum protein kinase 6 (PK6, PF3D7_1337100), sequence (Q8IDW1 1-305): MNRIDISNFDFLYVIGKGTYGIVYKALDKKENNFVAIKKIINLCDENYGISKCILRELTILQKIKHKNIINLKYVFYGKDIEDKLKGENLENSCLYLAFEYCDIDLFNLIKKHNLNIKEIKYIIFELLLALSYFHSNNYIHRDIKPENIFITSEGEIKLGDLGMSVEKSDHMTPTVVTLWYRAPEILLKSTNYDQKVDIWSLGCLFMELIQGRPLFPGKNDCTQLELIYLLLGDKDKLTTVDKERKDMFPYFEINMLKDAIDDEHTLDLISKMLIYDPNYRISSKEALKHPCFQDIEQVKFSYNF

[7] = biological target: Protein kinase 7 (PK7), Plasmodium falciparum 3D7 (PF3D7_0213400) (UniProt Q7YTF7); assay: inhibition of Plasmodium PK7 catalytic activity – biochemical, TCAMS antimalarial set, Kinase-Glo luminescence (AID 1159587); details: recombinant PfPK7, Kinase-Glo ATP depletion luminescence
Protein kinase 7 (PK7), Plasmodium falciparum 3D7 (PF3D7_0213400), sequence (Q7YTF7 1-343): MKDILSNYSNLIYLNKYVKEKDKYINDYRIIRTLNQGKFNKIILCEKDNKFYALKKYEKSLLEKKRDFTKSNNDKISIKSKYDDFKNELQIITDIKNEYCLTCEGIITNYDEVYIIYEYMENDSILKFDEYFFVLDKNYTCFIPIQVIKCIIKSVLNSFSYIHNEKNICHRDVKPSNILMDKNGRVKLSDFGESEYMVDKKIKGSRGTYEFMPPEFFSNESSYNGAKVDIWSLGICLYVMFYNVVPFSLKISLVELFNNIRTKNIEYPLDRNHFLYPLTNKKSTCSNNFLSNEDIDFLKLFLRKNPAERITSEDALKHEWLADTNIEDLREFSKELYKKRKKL

[8] = biological target: Calcium-dependent protein kinase 4 (Plasmodium falciparum (isolate 3D7)) (UniProt Q8IBS5); assay: PfCDPK4 kinase inhibitors, biochemical, TCAMS library (AID 1159588; cut-off not given, nearly all actives have IC50 up to about 0.91 µM); details: recombinant PfCDPK4, Kinase-Glo ATP depletion luminescence
Calcium-dependent protein kinase 4 (Plasmodium falciparum (isolate 3D7)), sequence (Q8IBS5 whole entry, looked up): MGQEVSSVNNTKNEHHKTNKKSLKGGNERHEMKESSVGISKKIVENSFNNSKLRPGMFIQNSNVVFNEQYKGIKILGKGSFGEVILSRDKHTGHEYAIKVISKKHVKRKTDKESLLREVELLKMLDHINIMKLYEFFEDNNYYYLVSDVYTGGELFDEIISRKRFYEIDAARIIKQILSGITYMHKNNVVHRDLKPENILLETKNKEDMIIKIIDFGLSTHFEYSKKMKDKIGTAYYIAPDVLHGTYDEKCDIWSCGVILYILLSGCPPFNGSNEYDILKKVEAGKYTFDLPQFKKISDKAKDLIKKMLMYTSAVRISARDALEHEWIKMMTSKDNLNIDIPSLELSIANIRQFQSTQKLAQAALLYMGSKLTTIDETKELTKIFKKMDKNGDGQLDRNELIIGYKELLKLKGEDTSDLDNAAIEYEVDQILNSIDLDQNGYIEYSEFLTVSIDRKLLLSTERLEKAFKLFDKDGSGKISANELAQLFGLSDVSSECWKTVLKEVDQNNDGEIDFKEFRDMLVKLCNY

CCCCNC(c1ccc(Cl)cc1)C(O)c1ccc(Cl)cc1 (stereo unspecified)
active: growth inhibition [1] 98% | growth inhibition [4] 99%
inactive: inhibition [2] 13% | inhibition [3] 4% | outcome [5] | outcome [6] | outcome [7] | outcome [8]

CNC(=O)c1ccc2[nH]cc(C3CCN(CC4CCC(NC(=O)/C=C/c5ccccc5Cl)CC4)CC3)c2c1 (stereo unspecified)
active: growth inhibition [4] 100%
inactive: growth inhibition [1] 19% | inhibition [2] 12% | inhibition [3] 3% | outcome [5] | outcome [6] | outcome [7] | outcome [8]

COc1cc(C=CC(=O)NC2CCC(CN3CCC(c4c[nH]c5ccccc45)CC3)CC2)cc(OC)c1 (stereo unspecified)
inactive: inhibition [2] 38% | inhibition [3] -9% | outcome [5] | outcome [6] | outcome [7] | outcome [8]
active: growth inhibition [1] 90% | growth inhibition [4] 101%

CC[C@H]1CN2CC[C@@H]1C[C@H]2[C@H](O)c1cc(N2CCC(O)(c3ccccc3)CC2)nc2ccc(OC)cc12
inactive: inhibition [2] 14% | inhibition [3] -2% | outcome [5] | outcome [6] | outcome [7] | outcome [8]
active: growth inhibition [1] 98% | growth inhibition [4] 101%

C=C[C@H]1CN2CC[C@@H]1C[C@H]2[C@H](O)c1cc(-c2ccc(F)cc2)nc2ccc(OC)cc12
active: growth inhibition [1] 98% | growth inhibition [4] 99%
inactive: inhibition [2] 5% | inhibition [3] -1% | outcome [5] | outcome [6] | outcome [7] | outcome [8]

O=C(NC1CCC(CN2CCC(c3c[nH]c4ccccc34)CC2)CC1)NC12CC3CC(CC(C3)C1)C2 (stereo unspecified)
active: growth inhibition [4] 96%
inactive: growth inhibition [1] 46% | inhibition [2] 37% | inhibition [3] 7% | outcome [5] | outcome [6] | outcome [7] | outcome [8]

CC[C@H]1CN2CC[C@H]1C[C@H]2[C@H](O)c1ccnc2ccc(OC)cc12
active: growth inhibition [1] 62% | growth inhibition [4] 100%
inactive: inhibition [2] -8% | inhibition [3] -4% | outcome [5] | outcome [6] | outcome [7] | outcome [8]
